Here are results for 40 compounds from PubChem BioAssay (Tox21).

Records with an inconclusive call do not appear. A call without a number means that no potency is given here. Some structures have more than one record in an assay (separate samples or runs), and their calls can disagree. Active and inactive are the calls of the source. Calls come from the whole dose curve; as a rule, active = well fitted activation curve with a large enough effect in the signal ratio in the repeat runs (not every such curve was filed as active); inconclusive = weak or mixed curves; inactive = flat fitted curve, though single readings scatter; the % refers to the signal ratio.
Potency is the fitted concentration of half-maximal effect.

This test in a line: qHTS assay to identify small molecule agonists of the TGF-beta/Smad signaling pathway (AID 1346859). The conditions noted are these: SBE-bla HEK293T, TGF-beta/Smad beta-lactamase reporter, 5 h; series mostly up to 76.8 µM. The text has this: U.S. Tox21 Program National Center for Advancing Translational Sciences [NCATS] NIH Chemical Genomics Center [NCGC] U.S. Environmental Protection Agency [EPA] National Institutes of Environmental Health Sciences [NIEHS] National Toxicology Program [NTP] U.S. Food and Drug Administration [FDA] Tox21 Assay Overview: Transforming growth factor beta (TGF-beta) superfamily consists of a large number of structurally related dimeric proteins that act as hormones or local mediators in regulating a wide range of biological functions. This superfamily includes TGF-betas themselves, the bone morphogenetic proteins (BMPs) and the activins. These ligands induce oligomerization of serine/threonine receptor kinases and phosphorylate the cytoplasmic signaling molecules of Smad protein family. CellSensor SBE-bla HEK 293T cell line (Life Technologies, Carlsbad, CA), responsive to TGF-beta was used to screen Tox21 10K compound library for identification of agonists/antagonists of the Smad signaling pathway. This cell line contains a beta-lactamase reporter gene under control of the Smad binding element (SBE) stably integrated into HEK 293T cells.
Tox21 Assay Protocol Summary: SBE-bla HEK 293T cells were dispensed at 4,000/well in 6 uL of assay medium into black wall/clear-bottom 1536-well plates using a Multidrop Combi (ThermoFisher Scientific, Waltham, MA) dispenser. After the assay plates were incubated at 37 C and 5% CO2 for an overnight, 23 nL of compounds dissolved in DMSO, positive controls or DMSO only was transferred to the assay plate by a Pintool station (Kalypsys, San Diego, CA). The assay plates were incubated at 37 C and 5% CO2 for 5 hr. One uL of LiveBLAzer B/G FRET substrate (Life Technologies) was added using a Flying Reagent Dispenser (Aurora Discovery, San Diego, CA) and the plates were incubated at room temperature for 2 hr. Fluorescence intensity (405 nm excitation, 460 nm and 530 nm emissions) was measured using an Envision plate reader (PerkinElmer, Shelton, CT).
Background: qHTS replaces the single test concentration by a dilution series.
As to `CCCCOC(=O)COC(=O)c1ccccc1C(=O)OCCCC`, the Potency entry is “inactive”.
For the compound `COP(=S)(OC)SCn1nnc2ccccc2c1=O`, the Potency result was “inactive”.
Under `CCOP(=S)(OCC)OP(=S)(OCC)OCC` stands “inactive”; under `CC(C)CON=O`, “inactive”; under `COP(=S)(OC)Oc1ccc(S(=O)(=O)N(C)C)cc1`, “inactive”.
Then `CCOP(=S)(OCC)SCSC(C)(C)C`, with “inactive”; and `CNC(=O)CSP(=S)(OC)OC`, with “inactive”.
Then `CCC(=O)Nc1ccc(Cl)c(Cl)c1`, with “inactive”; and `CCOS(=O)(=O)OCC`, with “inactive”; and `CCCCCCCCCC(CC)c1ccc(S(=O)(=O)O)cc1` (stereo not given), with “inactive”.
With `CC(C)(C#N)N=NC(C)(C)C#N`, the Potency result is “inactive”.
Consider `CC(C)Nc1nc(Cl)nc(NC(C)C)n1`, for which the Potency entry is “inactive”.
With `CCN(CC)C(=O)C(C)Oc1cccc2ccccc12` (stereo not given), the Potency entry is “inactive”.
On to `CS(=O)(=O)NC(=O)c1cc(Oc2ccc(C(F)(F)F)cc2Cl)ccc1[N+](=O)[O-]`, for which the Potency entry is “inactive”.
Regarding `Cc1cccc(N=Nc2ccc(N(C)C)cc2)c1`, the Potency entry was “inactive”.
On to `COc1ccc(CO)cc1`, for which the Potency entry is “inactive”.
`CN(C)c1ccccc1`: the Potency entry is “inactive”.
As to `O=[N+]([O-])/N=C1\NCCN1Cc1ccc(Cl)nc1`, the Potency entry is “inactive”.
`CC1(C)C(C(=O)OC(C#N)c2cccc(Oc3ccccc3)c2)C1(C)C` (stereo not given): the Potency result was “inactive”.
Consider `C[C@]12CC[C@H]3[C@@H](CCC4=CC(=O)CC[C@@H]43)[C@@H]1CC[C@@H]2O`, for which the Potency result is “inactive”.
Then `CCCCCCCCCCCCCl`, with “inactive”; and `NN=C(N)N`, with “inactive”.
Under `C[C@]12CCC(=O)C=C1CC[C@@H]1[C@@H]2CC[C@@]2(C)[C@H]1CC[C@]2(C)O` stands “inactive”; under `Cc1ccc([N+](=O)[O-])cc1`, “inactive”.
Then `CC(O)CN(CC(C)O)CC(C)O` (stereo not given), with “inactive”.
For `CN(C)c1nc(=O)n(C2CCCCC2)c(=O)n1C`, the Potency entry was “inactive”.
Turning to `O=C1CCCO1`, the Potency result is “inactive”.
Turning to `CCNc1nc(Cl)nc(NC(C)(C)C#N)n1`, the Potency entry is “inactive”.
As for `Oc1ccc(Cl)cc1Cl`, the Potency was 48.6 µM (active) and inactive.
Under `O=C(O)CF` stands “inactive”; under `N#Cc1nn(-c2c(Cl)cc(C(F)(F)F)cc2Cl)c(N)c1S(=O)C(F)(F)F` (stereo not given), “inactive”.
Consider `O=[N+]([O-])c1ccc(Nc2ccccc2)cc1`, for which the Potency result is “inactive”.
For the compound `O=S(=O)(O)C(F)(F)C(F)(F)C(F)(F)C(F)(F)C(F)(F)C(F)(F)C(F)(F)C(F)(F)F`, the Potency result was “inactive”.
As for `N#CC(c1ccccc1)c1ccccc1`, the Potency entry was “inactive”.
For the compound `COc1ccc(O)c(C(C)(C)C)c1`, the Potency entry was “inactive”.
Under `Oc1ccc(Cl)cc1Cc1ccccc1` stands “inactive”; under `CC(C)=CC1C(C(=O)OCc2cccc(Oc3ccccc3)c2)C1(C)C` (stereo not given), “inactive”; under `c1ccc(C2CO2)cc1` (stereo not given), “inactive”.
With `COP(=O)(NC(C)=O)SC` (stereo not given), the Potency entry was “inactive”.
For the compound `Cc1ccc(N=CN(C)C=Nc2ccc(C)cc2C)c(C)c1`, the Potency entry was “inactive”.
